In ChEMBL document CHEMBL3988442, “University of Dundee, Small-Polar-MMV Screening Library” (2021):
Among all 48,000 compounds or so, about 13,000 (27%) showed an effect of 50% or more. Some of the results follow.

system: Wolbachia pipientis; assay: Anti-Wolbachia Cell-Based Screen; type: functional; parameters: scale not given: in the data most compounds retested in dose-response had high values; conditions: 5 µM

Q: With COc1cc(F)ccc1C(C(=O)O)N1CCN(C2CCCCC2)CC1 (stereo not given) as the compound, how does the “Percent Effect” value read?
A: The value was -11.47%.

Q: CC(C)n1ccc2c(NC(=O)c3n[nH]c4c3CCC4)cccc21 was tested. Which “Percent Effect” value did it give?
A: Its value is 99.33%.

Q: For CN1CCN(C(=O)NC2CC2)Cc2cccnc21.O=C(O)C(F)(F)F, which “Percent Effect” value is on record?
A: Its value is -1.72%.

Q: Cc1nc(C)c(S(=O)(=O)NC(=O)c2ccsc2)s1 was tested. Which “Percent Effect” value did it give?
A: Its value is 101.1%.

Q: How did the “Percent Effect” value turn out when CCN(C(=O)CN(CC(N)=O)C(C)C)C1=CCCC1 was run?
A: The value was 4.298%.

Q: Which “Percent Effect” value does the source give for COc1ccnc(N2CCN(C(=O)c3cnc(C4CC4)s3)CC2)n1 here?
A: The value was -14.05%.

Q: Which “Percent Effect” value does the source give for CSc1nc2cc(C)n(CC(=O)NC(C)C)c2c(=O)n1CC(C)C here?
A: Its value is 0.5328%.

Q: CNC(=O)[C@@H](CC(C)C)N1CCC[C@H]1C(=O)N(C)Cc1cccnc1.Cl.Cl was tested. Which “Percent Effect” value did it give?
A: The value was 6.21%.

Q: How did the “Percent Effect” value turn out when CN(CCO)c1ncc(-c2ccc(NC(=O)[C@@H]3CCCCN3)cc2)cn1 was run?
A: Its value is 112.4%.

Q: Which “Percent Effect” value does the source give for CC1CCN(C(=O)CN2CCC(c3n[nH]c(C4CC4)n3)CC2)CC1 here?
A: Its value is -23.79%.

Q: COCC(=O)N1CCCC(c2cccc(-n3ccnc3)n2)C1 (stereo not given) was tested. Which “Percent Effect” value did it give?
A: The value was 83.17%.

Q: With Cc1cccc(CN2CCC3(CC2)NC(=O)C[C@H]3c2cnn(C)c2)n1.O=C(O)C(F)(F)F as the compound, how does the “Percent Effect” value read?
A: The value was 84.49%.

Q: For CCCn1c(O)nnc1SCC1OCCc2ccccc21 (stereo not given), which “Percent Effect” value is on record?
A: The value was 5.121%.

Q: Which “Percent Effect” value does the source give for Cc1cnc(CNC(=O)c2cc3c(s2)CCN3S(C)(=O)=O)cn1 here?
A: Its value is -3.088%.

Q: For Cc1ccc(CN(C(=O)NCC(c2cccs2)N(C)C)C2CC2)o1 (stereo not given), which “Percent Effect” value is on record?
A: The value was 16.5%.

Q: Which “Percent Effect” value does the source give for COCc1cc(NCc2cc(F)ccc2F)n2nccc2n1 here?
A: Its value is 7.154%.

Q: For Cc1cc(CN2CC[C@@H]3[C@@H](CCC(=O)N3CCc3c[nH]cn3)C2)oc1C, which “Percent Effect” value is on record?
A: Its value is -14.05%.

Q: Which “Percent Effect” value does the source give for CCN(C(=O)c1ccccc1I)C1CC(=O)NC1=O (stereo not given) here?
A: Its value is 4.049%.

Q: Cc1cc(N[C@H](CO)COCc2ccccc2)n2nc(C)cc2n1 was tested. Which “Percent Effect” value did it give?
A: Its value is 2.305%.

Q: For CN(Cc1ccc(Cl)s1)C(=O)NCc1nnc2n1CCC2, which “Percent Effect” value is on record?
A: Its value is 3.09%.

Q: Which “Percent Effect” value does the source give for CC(C)=CCC1(CO)CCCN(S(=O)(=O)N2CCCC2)C1 (stereo not given) here?
A: The value was -19.27%.

Q: Which “Percent Effect” value does the source give for COCCN(Cc1ccncc1)C(=O)C1COc2ccccc2C1 (stereo not given) here?
A: Its value is -25.57%.

Q: Which “Percent Effect” value does the source give for Cc1nc(C2CCCN2Cc2cc(Cl)c3c(c2)OCCCO3)no1 (stereo not given) here?
A: The value was -4.62%.

Q: For O=C(CCc1ccsc1)NCC1CCN(Cc2cccs2)CC1, which “Percent Effect” value is on record?
A: Its value is -16.57%.

Q: Cn1cc(C(=O)NCC2CCN(C(=O)NCC(F)(F)F)CC2)cn1 was tested. Which “Percent Effect” value did it give?
A: Its value is -3.622%.

Q: With CN(Cc1cn[nH]c1-c1ccc(F)cc1)C(=O)CCC1CC1 as the compound, how does the “Percent Effect” value read?
A: The value was -8.61%.

Q: How did the “Percent Effect” value turn out when O=C(CSc1nnc[nH]1)NCc1cccs1 was run?
A: Its value is -6.872%.

Q: For COc1ccccc1-n1nc(CC(C)C)nc1Cc1nnc(N)s1, which “Percent Effect” value is on record?
A: Its value is 123.6%.

Q: Cn1ncc2c(=O)[nH]c(CN3CCCC3CCc3ccccc3)nc21 (stereo not given) was tested. Which “Percent Effect” value did it give?
A: Its value is 94.92%.

Q: How did the “Percent Effect” value turn out when O=C(O)C(F)(F)F.O=C([C@@H]1COC[C@H]2CN(C3CCOCC3)C[C@H]21)N1CCOCC1 was run?
A: The value was 8.462%.

Q: Which “Percent Effect” value does the source give for O=C(NCCO)C1(CC2CC(c3ccc(F)cc3)=NO2)CCOCC1 (stereo not given) here?
A: The value was 103.4%.

Q: Which “Percent Effect” value does the source give for Cc1ccc(C)c2c(O)cc(CN[C@H]3CCCCNC3=O)nc12 here?
A: The value was -6.417%.

Q: O=C(C[S+]([O-])Cc1csc(C2CCCC2)n1)NC1CCCC1 (stereo not given) was tested. Which “Percent Effect” value did it give?
A: The value was -2.557%.

Q: With Cc1ccc(S(=O)(=O)Cc2noc([C@@H]3C[C@@H](O)CN3)n2)cc1 as the compound, how does the “Percent Effect” value read?
A: The value was 5.528%.

Q: O=C(NC[C@H]1COCc2nc3cc(F)ccc3n21)c1cccnc1 was tested. Which “Percent Effect” value did it give?
A: The value was -2.363%.

Q: CC(c1cccnc1)N1CCN(C(=O)NCc2cnn(C)c2)CC1 (stereo not given) was tested. Which “Percent Effect” value did it give?
A: The value was -9.128%.

Q: O=C(CN1CCS(=O)(=O)CC1)NC1CCCOc2ccccc21 (stereo not given) was tested. Which “Percent Effect” value did it give?
A: The value was 0.4653%.

Q: CNC(=O)C1Cn2ccnc2C2(CCN(C(=O)NC3CCCC3)CC2)O1 (stereo not given) was tested. Which “Percent Effect” value did it give?
A: Its value is 96.32%.

Q: CCOc1ncccc1NC(=O)NC1CCCN(S(C)(=O)=O)C1 (stereo not given) was tested. Which “Percent Effect” value did it give?
A: The value was 87.05%.

Q: With O=S(=O)(c1cc(F)cc(F)c1)N1CCC(Oc2ccc(Cl)cn2)CC1 as the compound, how does the “Percent Effect” value read?
A: The value was 14.51%.

Q: Cn1cccc1C(=O)N[C@@H]1CN(CC2CC2)[C@@H]2COC[C@@H]21.O=C(O)C(F)(F)F was tested. Which “Percent Effect” value did it give?
A: The value was -18.52%.

Q: For O=C(O)c1cncc(Cc2ccc(F)cc2)c1, which “Percent Effect” value is on record?
A: Its value is 214.7%.

Q: COc1ccccc1OCCCN1CCNC1=O was tested. Which “Percent Effect” value did it give?
A: Its value is 93.18%.

Q: How did the “Percent Effect” value turn out when Cc1ncc(CN2CCC(c3ccnn3C)CC2)n1-c1ccccc1 was run?
A: The value was 4.232%.

Q: CC1CCCCN1Cc1ccc(-c2ccccc2C(=O)O)cc1 (stereo not given) was tested. Which “Percent Effect” value did it give?
A: The value was -6.204%.

Q: Which “Percent Effect” value does the source give for O=C(O)c1ncccc1OCC(F)(F)F here?
A: Its value is 2.885%.

Q: With COCCN(CCN(C)C)C(=O)NC1CCc2ccccc2C1 (stereo not given) as the compound, how does the “Percent Effect” value read?
A: The value was -2.569%.

Q: Which “Percent Effect” value does the source give for O=C(Cc1cccs1)N1Cc2nc(COCC3CC3)oc2C1 here?
A: The value was 106.2%.

Q: For CC(=O)N1CCN(Cc2csc(-c3cnn(C)c3)n2)CC1, which “Percent Effect” value is on record?
A: The value was -2.698%.

Q: CCN1CC[C@@]2(C(=O)N3CCOCC3)CCN(C(=O)NC)CC[C@@H]12.O=C(O)C(F)(F)F was tested. Which “Percent Effect” value did it give?
A: Its value is -38.24%.

Q: COc1ccc(OCCN2CCOCS2(=O)=O)cc1 was tested. Which “Percent Effect” value did it give?
A: Its value is -3.078%.

Q: For CCN1CCC(NC(=O)CN2CCCC2Cn2nc(C)cc2C)CC1 (stereo not given), which “Percent Effect” value is on record?
A: The value was -4.017%.

Q: Which “Percent Effect” value does the source give for CN(Cc1cccc(O)c1)CC1CCCN(CCc2ccc(Cl)cc2)C1 (stereo not given) here?
A: The value was 2.569%.

Q: How did the “Percent Effect” value turn out when O=C(NCCc1ccccc1F)NCC(O)c1cccc(F)c1 (stereo not given) was run?
A: Its value is 91.24%.

Q: CC1CCN(S(=O)(=O)c2cccn(CC(=O)NC3CCCC3)c2=O)CC1 was tested. Which “Percent Effect” value did it give?
A: The value was -17.34%.
